# Source: PubChem BioAssay (EPA / NIEHS)
# Inconclusive results are not listed. The source made the active and inactive calls. The calls were made as follows, unless noted: active = hit-call score of the fitted dose curve at least 0.9, where 1 is the maximum; inactive = score below 0.9.
# Assay: CCTE_Harrill_HTTr_Viability_MCF7: CCTE's 6-hour Cell Viability Assessment for the High-Throughput Transcriptomics (HTTr) Platform, in MCF-7 cells cultured in DMEM + 10% fetal bovine serum, Harrill Lab (AID 2284010)
# Summary of the method: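 Eight-point concentration series, six-hour exposure. Propidium iodide exclusion imaged to assess membrane integrity as a cytotoxicity readout; bidirectional fitting was done with DMSO as negative control and activity baseline.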
row,SMILES,outcome
1,Clc1ccc(-c2nc3sccn3c2/C=N/OCc2ccc(Cl)c(Cl)c2)cc1,inactive
2,CCCCCCCCCCCCCCCC=O,inactive
3,Nc1c(S(=O)(=O)O)cc(Nc2ccccc2)c2c1C(=O)c1ccccc1C2=O,inactive
4,NCCNCCNCCNCCN,inactive
5,CCCCOC(=O)/C=C/C(=O)OCCCC,inactive
6,CC(CC(C)(C)C)CC(C)(C)C,inactive
7,Cc1cc(N=Nc2c(O)ccc3ccccc23)c(S(=O)(=O)O)cc1Cl,inactive
8,OCCC1CCCCN1 (stereo not given),inactive
9,COc1c2occc2c(OC)c2c(=O)cc(C)oc12,inactive
10,O=C[C@H](O)[C@@H](O)[C@@H](O)CO,inactive
11,CCC(=O)O[C@H]1[C@H](O[C@@H]2[C@@H](C)[C@H](O[C@H]3C[C@@](C)(OC)[C@@H](O)[C@H](C)O3)[C@@H](C)C(=O)O[C@H](CC)[C@@](C)(O)[C@H](O)[C@@H](C)C(=O)[C@H](C)C[C@@]2(C)O)O[C@H](C)C[C@@H]1N(C)C,inactive
12,CCOC(=O)[C@@H](C)Oc1ccc(Oc2cnc3cc(Cl)ccc3n2)cc1,inactive
13,CC1=CC(=O)C(C(C)C)CC1 (stereo not given),inactive
14,CC(=O)C(O)O,inactive
15,CCOCCOC(=O)C=Cc1ccc(OC)cc1,inactive
16,CCOc1ccc2ccccc2c1,inactive
17,OCCS,inactive
18,Cc1ccc2[nH]c3cc4c(=O)c5cc(C)ccc5[nH]c4cc3c(=O)c2c1,inactive
19,CCOC(=O)C(C)CC (stereo not given),inactive
20,O=c1cc(-c2ccccc2)oc2c1ccc1ccccc12,inactive

row,SMILES,outcome
1,Nc1nc2nc[nH]c2c(=O)[nH]1,inactive
2,NC[C@H](O)c1ccc(O)c(O)c1,inactive
3,CCOC(=O)c1ccccc1C(=O)O,inactive
4,CCCCCCCCCCCC[N+](C)(C)[O-],inactive
5,CC1CN(c2cc3c(cc2F)c(=O)c(C(=O)O)cn3-c2ccc(F)cc2F)CCN1 (stereo not given),inactive
6,CCCCc1nc(Cl)c(CO)n1Cc1ccc(-c2ccccc2-c2nnn[nH]2)cc1,inactive
7,CC(=O)c1cccc2ccccc12,inactive
8,C/C(=C\c1ccc(C(=O)O)cc1)c1ccc2c(c1)C(C)(C)CCC2(C)C,inactive
9,CCCCCCCCOC(=O)c1ccccc1C(=O)O,inactive
10,CO[Si](OC)OC,inactive
11,C=O.C=O.C=O.C=O.C=O.[Fe],inactive
12,CC(=O)C(=NNc1ccc(-c2ccc(NN=C(C(C)=O)C(=O)Nc3ccc(C)cc3C)c(Cl)c2)cc1Cl)C(=O)Nc1ccc(C)cc1C,inactive
13,C=C1CCC2CC1C2(C)C (stereo not given),inactive
14,CC(=CC(C)(C)C)CC(C)(C)C,inactive
15,CCCCN1C(=O)c2ccccc2C1=O,inactive
16,Cc1ncc(C[n+]2csc(CCO)c2C)c(N)n1,inactive
17,O=c1ccc2ccc(O)cc2o1,inactive
18,O=C(O)c1ccccc1C(=O)OC1CCCCC1,inactive
19,CN1[C@@H]2CC[C@H]1CC(OC(=O)C(CO)c1ccccc1)C2 (stereo not given in full),inactive

# Assay: CCTE_Harrill_HTTr_Apoptosis_MCF7: CCTE's 6-hour Apoptosis Assessment for the High-Throughput Transcriptomics (HTTr) Platform, in MCF-7 cells cultured in DMEM + 10% fetal bovine serum, Harrill Lab (AID 2284011)
# Summary of the method: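 Cells are dosed with test chemicals at eight concentrations and imaged 6 hours later for caspase-3/7 activity using a green fluorogenic detection reagent. Activity is fitted in both directions against DMSO controls.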
row,SMILES,outcome
1,Clc1ccc(-c2nc3sccn3c2/C=N/OCc2ccc(Cl)c(Cl)c2)cc1,inactive
2,OCCC1CCCCN1 (stereo not given),inactive
3,O=C[C@H](O)[C@@H](O)[C@@H](O)CO,inactive
4,CCC(=O)O[C@H]1[C@H](O[C@@H]2[C@@H](C)[C@H](O[C@H]3C[C@@](C)(OC)[C@@H](O)[C@H](C)O3)[C@@H](C)C(=O)O[C@H](CC)[C@@](C)(O)[C@H](O)[C@@H](C)C(=O)[C@H](C)C[C@@]2(C)O)O[C@H](C)C[C@@H]1N(C)C,inactive
5,CCOC(=O)[C@@H](C)Oc1ccc(Oc2cnc3cc(Cl)ccc3n2)cc1,inactive
6,OCCS,inactive
7,Cc1ccc2[nH]c3cc4c(=O)c5cc(C)ccc5[nH]c4cc3c(=O)c2c1,inactive
8,CC1CN(c2cc3c(cc2F)c(=O)c(C(=O)O)cn3-c2ccc(F)cc2F)CCN1 (stereo not given),inactive
9,CC(=O)C(=NNc1ccc(-c2ccc(NN=C(C(C)=O)C(=O)Nc3ccc(C)cc3C)c(Cl)c2)cc1Cl)C(=O)Nc1ccc(C)cc1C,inactive
10,CC(=CC(C)(C)C)CC(C)(C)C,inactive
11,CCCCN1C(=O)c2ccccc2C1=O,inactive
12,Cc1ncc(C[n+]2csc(CCO)c2C)c(N)n1,inactive

# Assay: CCTE_Harrill_HTTr_CellCount_MCF7: CCTE's Cell Proliferation Assessment for the High-Throughput Transcriptomics (HTTr) Platform, Harrill Lab (AID 2284012; active = hit-call score of the fitted dose curve at least 0.9, where 1 is the maximum;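 also: count of Hoechst-stained nuclei per well by high-content imaging in MCF-7 cells; cells exposed to compound for six hours; intended direction is loss of nuclei count meaning fewer cells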)
# Summary of the method: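 For this full-screen endpoint, MCF-7 cultures received eight compound dilutions for six hours. Well nuclei counts from Hoechst imaging were analyzed relative to DMSO.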
row,SMILES,outcome
1,CCCCCCCCCCCCCCCC=O,inactive
2,Nc1c(S(=O)(=O)O)cc(Nc2ccccc2)c2c1C(=O)c1ccccc1C2=O,inactive
3,NCCNCCNCCNCCN,inactive
4,CC(CC(C)(C)C)CC(C)(C)C,inactive
5,Cc1cc(N=Nc2c(O)ccc3ccccc23)c(S(=O)(=O)O)cc1Cl,inactive
6,COc1c2occc2c(OC)c2c(=O)cc(C)oc12,inactive
7,O=C[C@H](O)[C@@H](O)[C@@H](O)CO,inactive
8,CCC(=O)O[C@H]1[C@H](O[C@@H]2[C@@H](C)[C@H](O[C@H]3C[C@@](C)(OC)[C@@H](O)[C@H](C)O3)[C@@H](C)C(=O)O[C@H](CC)[C@@](C)(O)[C@H](O)[C@@H](C)C(=O)[C@H](C)C[C@@]2(C)O)O[C@H](C)C[C@@H]1N(C)C,inactive
9,CC1=CC(=O)C(C(C)C)CC1 (stereo not given),inactive
10,CC(=O)C(O)O,inactive
11,CCOCCOC(=O)C=Cc1ccc(OC)cc1,inactive
12,CCOc1ccc2ccccc2c1,inactive
13,OCCS,inactive
14,Cc1ccc2[nH]c3cc4c(=O)c5cc(C)ccc5[nH]c4cc3c(=O)c2c1,inactive
15,O=c1cc(-c2ccccc2)oc2c1ccc1ccccc12,inactive
16,Nc1nc2nc[nH]c2c(=O)[nH]1,inactive
17,NC[C@H](O)c1ccc(O)c(O)c1,inactive
18,CC1CN(c2cc3c(cc2F)c(=O)c(C(=O)O)cn3-c2ccc(F)cc2F)CCN1 (stereo not given),inactive
19,CCCCc1nc(Cl)c(CO)n1Cc1ccc(-c2ccccc2-c2nnn[nH]2)cc1,inactive
20,C/C(=C\c1ccc(C(=O)O)cc1)c1ccc2c(c1)C(C)(C)CCC2(C)C,inactive
21,CCCCCCCCOC(=O)c1ccccc1C(=O)O,inactive
22,CO[Si](OC)OC,inactive
23,CC(=O)C(=NNc1ccc(-c2ccc(NN=C(C(C)=O)C(=O)Nc3ccc(C)cc3C)c(Cl)c2)cc1Cl)C(=O)Nc1ccc(C)cc1C,inactive
24,C=C1CCC2CC1C2(C)C (stereo not given),inactive
25,CC(=CC(C)(C)C)CC(C)(C)C,inactive
26,Cc1ncc(C[n+]2csc(CCO)c2C)c(N)n1,inactive
27,O=c1ccc2ccc(O)cc2o1,inactive
28,O=C(O)c1ccccc1C(=O)OC1CCCCC1,inactive
29,CN1[C@@H]2CC[C@H]1CC(OC(=O)C(CO)c1ccccc1)C2 (stereo not given in full),inactive
